Test [1] is described as follows: Nuclear factor erythroid 2-related factor 2/antioxidant responsive element (Nrf2/ARE) small molecule agonists: qHTS cell viability counter screen in human keratinocytes (AID 1919968; active = well fitted curve in the direction sought with a large enough effect in the repeat runs; an effect the other way counts as inactive or inconclusive; note: nearly all actives have a fitted effect of over 55% in size). The procedure, abridged:
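Parallel cytotoxicity read: KeratinoSens HaCaT cells, compound treatment 23 h, viability by CellTiter-Fluor fluorescence 1 h post-reagent.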
On the technique in general: In qHTS, concentration-response curves come from the screen itself.

Test [2] is described as follows: Nuclear factor erythroid 2-related factor 2/antioxidant responsive element (Nrf2/ARE) small molecule agonists: luciferase reporter gene qHTS assay in human keratinocytes (AID 1919969). Note: nearly all actives have a fitted effect of over 35% in size. Background: In a reporter assay the amount or activity of a reporter protein is the signal.
The target in test [3] is Gonadotropin-releasing hormone receptor (Homo sapiens) (UniProt P30968). Put plainly: Human gonadotropin-releasing hormone receptor (GnRHR) small molecule agonists, calcium flux assay in GnRHR-HEK293 cells (AID 1920063). Note: nearly all actives have a fitted effect of over 35% in size. The essentials:
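Calcium flux, agonist mode, human GnRHR stably integrated in HEK293; dye 1 h at 37 C before compound; Ex/Em=480/540 kinetic read, 3 min; 15 concentrations, triplicate.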
A general note: A change in cytosolic calcium serves as a functional read-out for many receptors and channels.

Test [4] has as its target KiSS-1 receptor (Homo sapiens) (UniProt Q969F8). Put plainly: Human kisspeptin (KISS1R) small molecule agonists, calcium flux assay in KISS1R-HEK293 cells (AID 1920064; active = well fitted curve in the direction sought with a large enough effect in the repeat runs; an effect the other way counts as inactive or inconclusive). The procedure, abridged: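 Triplicate 15-concentration series were applied to dye-loaded human KISS1R HEK293 cells, and agonist-evoked calcium fluorescence was captured for 3 min.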
The nature of test [5]: G protein-coupled receptor (GPCR) small molecule agonists, calcium flux assay: HEK293 wild type cell line counter screen (AID 1920065). The procedure, abridged: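 Non-specific calcium responders were flagged by adding DMSO-dissolved compounds to dye-loaded cells and reading 480/540 nm fluorescence each second for 3 min; ATP served as positive control.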
Test [6] can be described thus: p53 small molecule agonists, cell-based qHTS assay with human liver microsomes: qHTS cell viability counter screen (AID 1963579). Note: nearly all actives have a fitted effect of over 45% in size. The essentials: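 Tox21 library compounds, delivered from DMSO stocks, were tested on p53RE-bla cells together with 0.5 mg/mL human liver microsomes and 0.5 mg/mL NADPH (final) over 16 h at 37 C; CellTiter-Glo luminescence served as the cytotoxicity measure.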

Test [7] can be described thus: p53 small molecule agonists, cell-based qHTS assay with rat liver microsomes: qHTS cell viability counter screen (AID 1963580). Note: nearly all actives have a fitted effect of over 45% in size. The essentials:
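Cytotoxicity counter screen: intracellular ATP read by CellTiter-Glo luminescence in the p53 reporter wells. HCT-116 p53RE-bla cells were treated for 16 h at 37 C alongside rat liver microsomes and NADPH, each 0.5 mg/mL final.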

Test [8] in a line: p53 small molecule agonists, cell-based qHTS assay: qHTS cell viability counter screen (AID 1963581). Note: nearly all actives have a fitted effect of over 45% in size. The essentials:
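Multiplexed with the reporter read, a CellTiter-Glo step (30 min, room temperature) gauges ATP-based viability of HCT-116 p53RE-bla cells after 16 h compound incubation at 37 C.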

Test [9] has as its target 5-hydroxytryptamine receptor 2A (Homo sapiens) (UniProt P28223). Description: 5-hydroxytryptamine receptor 2A (HTR2A) small molecule antagonists, cell-based qHTS assay (AID 1963586). Note: nearly all actives have a fitted effect of over 45% in size. The procedure, abridged: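 CHO cells stably expressing human HTR2A were plated for 18 h at 37 C, then loaded with calcium dye for 1 h. Compounds were preincubated 5 min at room temperature before DOI (4 nM solution) was added. Kinetic fluorescence was read for 3 min.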

For test [10] the target is unchanged. Put plainly: 5-hydroxytryptamine receptor 2A (HTR2A) small molecule agonists, cell-based qHTS assay (AID 1963587). Note: nearly all actives have a fitted effect of over 30% in size. The procedure, abridged:
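Kinetic calcium-flux fluorescence (2 min, 1 sec intervals) after compound addition in agonist mode. HTR2A-CHO cells were cultured 18 h, then dye-loaded 1 h at 37 C.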

Test [11] deals with Muscarinic acetylcholine receptor M1 (Homo sapiens) (UniProt P11229). Description: Cholinergic receptor muscarinic 1 (CHRM1) small molecule antagonists, cell-based qHTS assay (AID 1963588). Note: nearly all actives have a fitted effect of over 40% in size. The essentials: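 Compounds were tested at 15 concentrations in three independent runs. Dye-loaded CHRM1-CHO cells were exposed 5 min at room temperature before stimulation by acetylcholine added at 50nM. Intracellular calcium was read kinetically on FDSS for 3 min.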
Muscarinic acetylcholine receptor M1 (Homo sapiens), sequence (P11229 whole entry, looked up): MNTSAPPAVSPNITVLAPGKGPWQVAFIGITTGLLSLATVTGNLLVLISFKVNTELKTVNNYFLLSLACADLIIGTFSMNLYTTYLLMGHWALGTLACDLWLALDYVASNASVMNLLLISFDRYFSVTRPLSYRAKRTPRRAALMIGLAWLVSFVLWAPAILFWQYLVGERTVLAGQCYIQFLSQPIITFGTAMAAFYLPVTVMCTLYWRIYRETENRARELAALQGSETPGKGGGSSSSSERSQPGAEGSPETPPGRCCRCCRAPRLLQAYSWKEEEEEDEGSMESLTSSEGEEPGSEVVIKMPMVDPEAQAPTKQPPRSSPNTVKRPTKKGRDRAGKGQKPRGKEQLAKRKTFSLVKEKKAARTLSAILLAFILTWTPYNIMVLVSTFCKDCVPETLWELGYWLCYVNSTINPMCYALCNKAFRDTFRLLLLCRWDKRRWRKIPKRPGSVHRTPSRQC

Test [12] shares this target. Put plainly: Cholinergic receptor muscarinic 1 (CHRM1) small molecule agonists, cell-based qHTS assay (AID 1963589). Note: nearly all actives have a fitted effect of over 35% in size. Note: potency is the fitted concentration of half-maximal effect. The essentials: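 qHTS, 15-point titration, 3 independent runs: compounds pin-transferred onto dye-loaded CHRM1-CHO cells (human M1), calcium fluorescence followed every second to detect agonism.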
Test [13] can be described thus: cAMP Responsive Elements (CRE) small molecule agonists, cell-based qHTS assay (AID 1963590). The essentials: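 Quantitative HTS for CRE agonists: HEK 293T CRE-bla cells, overnight plating, 3 h compound incubation at 37 C/5% CO2, then 2 h room-temperature LiveBLAzer B/G FRET substrate loading.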
A short description of test [14]: cAMP Responsive Elements (CRE) small molecule antagonists, cell-based qHTS assay (AID 1963591; active = well fitted inhibition curve with a large enough effect in the signal ratio in the repeat runs, not every such curve was filed as active; the % refers to the signal ratio). The procedure, abridged: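 Fluorescence intensity from cleaved LiveBLAzer B/G substrate (2 h, room temperature) quantified CRE-bla activity in HEK 293T cells exposed 3 h to compound with 0.25 uM final NKH477.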
Test [15] concerns the target Beta-2 adrenergic receptor (Homo sapiens) (UniProt P07550). Description: Adrenergic beta2 receptor (ADRB2) small molecule antagonists, cell-based qHTS assay (AID 1963592). Note: series mostly up to about 92 µM; nearly all actives have a fitted effect of over 50% in size. The procedure, abridged:
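Assay format: CHO-ADRB2 cells, 18-20hr seeding at 37C/5% CO2, then compound plus 1nM isoproterenol agonist mix for 0.5hr RT. Homogeneous time-resolved fluorescence cAMP detection after 1hr, expressed as 665/615 nm ratio.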

For test [16] the target is unchanged. Put plainly: Adrenergic beta2 receptor (ADRB2) small molecule agonists, cell-based qHTS assay (AID 1963593).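 Note: CHO cells stably overexpressing human ADRB2.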 The procedure, abridged: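 CHO cells stably over-expressing ADRB2 were plated overnight at 37C, then dosed with compounds plus a stimulation mix containing 100uM IBMX and 25uM Ro-20-1724 for 0.5hr at room temperature. cAMP was measured by HTRF competition, 1hr.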

For test [17], the target named is D(2) dopamine receptor (Homo sapiens) (UniProt P14416). Put plainly: Dopamine D2 receptor (DRD2) small molecule antagonists, cell-based qHTS assay (AID 1963595; active = well fitted inhibition curve with a large enough effect in the signal ratio in the repeat runs, with a control signal flat; the % refers to the signal ratio). The procedure, abridged:
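HEK293 cells stably expressing DRD2 were preincubated with 0.1 mM Ro20-1724, then with compound for 10 min at room temperature. Cells were stimulated with 200 nM NKH477 plus 12 nM quinpirole for 30 min, and cAMP was read by HTRF.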

Test [18] has the same target. Description: Dopamine D2 receptor (DRD2) small molecule agonists, cell-based qHTS assay (AID 1963594). Note: nearly all actives have a fitted effect of over 35% in size. The essentials: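 cAMP accumulation in DRD2-HEK293 cells measured by HTRF after 1 h detection; compounds added 10 min before NKH477 (200nM […]) forskolin-analogue stimulation, 30 min at room temperature, with Ro20-1724 present at 0.1 mM final.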

The record followed here is PubChem BioAssay (Tox21).

Molecules are shown by their SMILES. A number with no mark means an inactive call. Results filed as inconclusive are left out. Calls of active or inactive are those of the source. Unless noted, calls come from the whole dose curve.

D(2) dopamine receptor (Homo sapiens), sequence (P14416 whole entry, looked up): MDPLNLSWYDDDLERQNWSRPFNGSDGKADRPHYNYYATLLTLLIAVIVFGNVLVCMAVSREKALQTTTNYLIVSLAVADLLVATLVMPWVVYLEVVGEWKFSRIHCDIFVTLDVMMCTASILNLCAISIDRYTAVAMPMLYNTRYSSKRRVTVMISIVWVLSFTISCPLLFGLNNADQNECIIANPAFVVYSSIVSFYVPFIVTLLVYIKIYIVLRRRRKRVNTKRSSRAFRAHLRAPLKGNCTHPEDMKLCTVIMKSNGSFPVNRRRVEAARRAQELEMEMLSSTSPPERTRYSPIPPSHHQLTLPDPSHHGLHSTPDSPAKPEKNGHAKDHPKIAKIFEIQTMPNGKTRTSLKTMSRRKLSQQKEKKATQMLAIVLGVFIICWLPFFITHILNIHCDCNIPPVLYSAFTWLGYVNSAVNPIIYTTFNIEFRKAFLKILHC
Beta-2 adrenergic receptor (Homo sapiens), sequence (P07550 whole entry, looked up): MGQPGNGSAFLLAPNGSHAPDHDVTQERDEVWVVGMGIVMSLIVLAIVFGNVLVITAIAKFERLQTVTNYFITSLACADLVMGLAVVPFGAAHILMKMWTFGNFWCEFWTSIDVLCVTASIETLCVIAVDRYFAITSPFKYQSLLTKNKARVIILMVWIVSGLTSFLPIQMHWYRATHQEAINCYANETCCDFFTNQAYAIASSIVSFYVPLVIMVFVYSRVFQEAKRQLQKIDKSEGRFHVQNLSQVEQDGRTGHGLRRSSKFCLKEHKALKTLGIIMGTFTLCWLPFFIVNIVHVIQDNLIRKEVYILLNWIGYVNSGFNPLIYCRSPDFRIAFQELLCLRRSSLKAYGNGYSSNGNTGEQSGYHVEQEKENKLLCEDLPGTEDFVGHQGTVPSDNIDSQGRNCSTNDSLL
Gonadotropin-releasing hormone receptor (Homo sapiens), sequence (P30968 whole entry, looked up): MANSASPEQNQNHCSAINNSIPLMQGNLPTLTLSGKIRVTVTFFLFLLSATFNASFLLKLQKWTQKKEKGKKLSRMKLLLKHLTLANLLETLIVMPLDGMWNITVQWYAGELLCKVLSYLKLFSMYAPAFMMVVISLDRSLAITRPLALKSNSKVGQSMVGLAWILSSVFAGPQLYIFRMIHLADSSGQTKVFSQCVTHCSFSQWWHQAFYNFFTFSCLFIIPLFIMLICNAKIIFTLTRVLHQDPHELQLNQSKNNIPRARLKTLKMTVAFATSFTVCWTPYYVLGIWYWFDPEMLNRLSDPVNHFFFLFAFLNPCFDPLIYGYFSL
5-hydroxytryptamine receptor 2A (Homo sapiens), sequence (P28223 whole entry, looked up): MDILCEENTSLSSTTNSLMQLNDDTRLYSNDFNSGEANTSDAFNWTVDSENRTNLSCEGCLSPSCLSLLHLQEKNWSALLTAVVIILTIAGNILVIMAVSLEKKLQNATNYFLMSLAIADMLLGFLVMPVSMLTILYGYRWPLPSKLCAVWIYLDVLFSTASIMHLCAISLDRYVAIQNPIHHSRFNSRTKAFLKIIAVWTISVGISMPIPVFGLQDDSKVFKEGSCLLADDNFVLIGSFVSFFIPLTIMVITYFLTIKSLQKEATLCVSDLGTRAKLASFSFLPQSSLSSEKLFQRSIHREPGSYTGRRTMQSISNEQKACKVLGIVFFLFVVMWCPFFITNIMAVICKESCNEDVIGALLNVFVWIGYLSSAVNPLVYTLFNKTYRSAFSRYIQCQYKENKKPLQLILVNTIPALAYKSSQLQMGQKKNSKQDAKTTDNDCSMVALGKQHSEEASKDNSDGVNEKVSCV
KiSS-1 receptor (Homo sapiens), sequence (Q969F8 whole entry, looked up): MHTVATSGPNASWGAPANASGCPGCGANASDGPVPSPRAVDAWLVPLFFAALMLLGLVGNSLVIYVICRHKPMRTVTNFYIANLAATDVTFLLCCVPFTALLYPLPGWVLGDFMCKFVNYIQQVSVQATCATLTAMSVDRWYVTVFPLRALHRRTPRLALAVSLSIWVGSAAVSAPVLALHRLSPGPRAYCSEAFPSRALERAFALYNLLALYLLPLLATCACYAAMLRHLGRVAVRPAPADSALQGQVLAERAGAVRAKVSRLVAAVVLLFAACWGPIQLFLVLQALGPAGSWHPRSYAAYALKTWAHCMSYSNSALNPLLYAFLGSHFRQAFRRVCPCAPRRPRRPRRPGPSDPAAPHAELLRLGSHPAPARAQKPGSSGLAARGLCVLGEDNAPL

Take `CC(Cc1ccccc1)(NC(=O)CN)c1ccccc1` (configuration not stated): the Potency result in [1], in test [2], in test [3], in test [4], in [5] and in [6] was “inactive” each time. Further, the Potency result in test [7], in [8], in test [9], in test [10], in [11] and in test [12] was “inactive” in each case. The Potency result in test [13], in [14], in test [15], in test [16] and in [17] was “inactive” each time.

With `O=C(NO)C1(NS(=O)(=O)c2ccc(Oc3ccc(F)cc3)cc2)CCOCC1`, the Potency result in [1], in test [2], in test [3], in test [4], in [5] and in test [6] was “inactive” each time. Further, the Potency result in test [7], in test [8], in [9], in test [10], in [11] and in [12] was “inactive” each time. Moreover, the Potency result in [13], in test [14], in test [15] and in test [18] was “inactive” each time.

In the case of `Cc1cccc(NC(=S)N(C)C)c1`, the Potency entry in test [1], in test [2], in test [3], in test [4], in test [5] and in test [6] was “inactive” in each case. The Potency result in test [7], in [8], in test [9], in test [10], in test [11] and in test [12] was “inactive” each time. The Potency result in test [13], in [14], in test [15], in [16], in test [18] and in [17] was “inactive” each time.

In the case of `CCCCCCCCCCCCSCCOCCO`, the Potency result in [1], in test [2], in test [3], in test [4], in test [5] and in test [6] was “inactive” in each case. In addition, the Potency entry in test [7], in test [8], in test [9], in [10], in [11] and in [13] was “inactive” each time. The Potency entry in [14], in test [15], in test [16], in test [18] and in test [17] was “inactive” throughout. For the same compound, the Potency in test [12] is 37.9 nM (active).

Regarding `CC(=O)OC1C2(C)CCC(C2)C1(C)C` (configuration not stated), the Potency entry in test [1], in test [2], in test [3], in test [4], in test [5] and in test [6] was “inactive” in each case. The Potency result in test [7], in [8], in test [9], in [10], in test [11] and in test [12] was “inactive” each time. Besides, the Potency result in test [13], in test [14], in [15], in test [16], in test [18] and in [17] was “inactive” in each case.

`O=C(Cl)c1cccc([N+](=O)[O-])c1`: the Potency entry in test [1], in [2], in test [3], in [4], in test [5] and in test [6] was “inactive” each time. The Potency entry in test [7], in [8], in test [9], in test [10], in test [11] and in [12] was “inactive” each time. The Potency result in test [13], in test [14], in test [15], in test [18] and in test [17] was “inactive” each time.

Take `CCOC(=O)C(F)(F)F`: the Potency entry in [1], in test [2], in test [3], in test [4], in test [5] and in [6] was “inactive” in each case. The Potency entry in test [7], in test [8], in test [9], in test [10], in [11] and in test [12] was “inactive” throughout. The Potency result in test [13], in test [14], in test [15], in test [16], in [18] and in test [17] was “inactive” throughout.
